# Bioassay records (PubChem BioAssay)
# IEC-6 tox-1 = kills IEC-6 intestinal cells in KLF5 counter-screen; IEC-6 cytotoxicity, luminescence viability; inhibition, % at 5 µM; actives 0.78% (n = 290,000); AID 1825; in the data active = inhibition above about 22%;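 also: 0% = plate median of test compound wells and 100% = cytotoxic reference compound wells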
# aSyn 5UTR inh = MLPCN primary screen, SNCA 5' untranslated region; AID 1813; inhibition, % (tested at 7.5 µM); alpha-synuclein 5'UTR reporter, inhibitor activity; actives 0.82% (n = 300,000); in the data active = inhibition above about 60%;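 also: H4 neuroglioblastoma cells stably carrying SNCA 5'UTR luciferase fusion; 0% = DMSO wells and 100% = positive control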
# Ba/F3 V617F tox = loss of viability in JAK2V617F-driven Ba/F3 cells | inhibition, % at 5.6 µM | AID 1446 | actives 1.1% (n = 220,000) | Ba/F3 EpoR-JAK2V617F viability, ATP luminescence;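 active = inhibition above the campaign mean plus 3 SD over all tested compounds, cut at about 24% in these data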;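 also: cytokine-independent growth of Ba/F3 cells driven by EpoR plus mutant JAK2; 0% = DMSO-treated cells and 100% = JAK inhibitor I control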
# KLF5 inhibitor = suppresses KLF5 promoter-driven expression; DLD-1 KLF5 promoter-luciferase reporter, luminescence; inhibition, % at 5 µM; actives 0.23% (n = 290,000); AID 1700;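 active = inhibition above a per-plate limit of that plate's mean compound inhibition plus 3 SD, cut at about 60% in these data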;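 also: 0% = DMSO wells and 100% = LY294002 at 200 µM; higher means less KLF5 promoter-driven luciferase light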
# APP 5UTR inh = APP translation inhibition; SH-SY5Y APP 5'UTR-luciferase reporter, luminescence; inhibition, % at 2 µM; actives 0.82% (n = 190,000);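 active = inhibition above a set limit, derived from the sample mean plus 3 SD, cut at about 45% in these data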
# BaF3 tox = reduces parental Ba/F3 cell viability, JAK2V617F counter-screen; actives 1.1% (n = 220,000); inhibition, % at 5.6 µM; CellTiter-Glo ATP luminescence;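 active = inhibition above a per-campaign cutoff, the mean inhibition of all tested compounds plus 3 SD, cut at about 27% in these data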;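 also: 0% = DMSO wells and 100% = JAK Inhibitor I control wells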
# KLF5 confirm = KLF5 inhibition, confirmation assay; shares compounds with KLF5 inhibitor; DLD-1 KLF5 promoter firefly luciferase reporter, luminescence; inhibition, % at 4 µM; actives 79% (n = 610);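 active = inhibition above a set limit taken from the earlier primary screen, cut at about 63% in these data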;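 also: 0% = DMSO wells and 100% = LY294002 at 200 µM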
# IEC-6 tox-2 = kills rat IEC-6 cells in KLF5 counter-screen | shares compounds with KLF5 inhibitor | IEC-6 rat intestinal cells, viability luminescence | inhibition, % at 4 µM | actives 56% (n = 610); in the data active = inhibition above about 23%;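 also: cells exposed to compounds for 48 hours before viability read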
# * = called active by the depositor; . = no result shown. Most compounds without a hit are left out; they make up all but 2.2% or so of the library.
SMILES,IEC-6 tox-1,aSyn 5UTR inh,Ba/F3 V617F tox,KLF5 inhibitor,APP 5UTR inh,BaF3 tox,KLF5 confirm,IEC-6 tox-2
CCCOc1ccc2[nH]c(C(=O)N/N=C/c3cc(OC)c(OC)c(OC)c3)cc2c1,-13,-26,.,-43,.,.,.,.
NC(=O)c1ccc(/C(N)=N/S(=O)(=O)c2cc(C(F)(F)F)cc(C(F)(F)F)c2)cc1,0,7,-4,-13,.,0,.,.
COc1ccc2c(Cl)c(C(=O)N/N=C3\CCCC(=O)C3)sc2c1,-7,-59,-5,12,-29,6,.,.
O=C(O)c1ccc(N/N=C/c2c(F)cccc2Cl)cc1,-1,-2,.,66*,.,.,55,0
C[C@@H](C(=O)N1CCN(Cc2ccc3c(c2)OCO3)CC1)n1nnc2ccccc2c1=O,6,-23,.,0,.,.,.,.
C/C=C/COC(=O)c1[nH]c2c(c1C)C(=O)CC(c1ccco1)C2 (stereo unspecified),83*,67*,78*,83*,95*,78*,89*,57*
Cc1cccc(NC(=S)NC(=O)/C=C/c2ccco2)c1,79*,-60,72*,74*,62*,78*,23,29*
Cc1ccc(NNC(=O)Nc2ccc(Cl)cc2)nn1,-7,7,1,-25,.,2,.,.
O=C(O)CSCC(=O)Nc1ccc(C2CCCCC2)cc1,10,108*,-1,75*,68*,2,77*,7
O=C(NCCc1ccccc1)c1cccnc1,-1,-99,-1,-83,-9,6,.,.
COc1cccc(/C=N/Nc2nccnc2Cl)c1O,7,90*,95*,104*,51*,94*,90*,-4
CN(C)c1ccc(Nc2nc(N)c3ccccc3n2)cc1,22,109*,.,91*,.,.,67*,10
CCCc1nc2c(=O)n(C)c(=O)nc-2n(C)n1,19,.,73*,72*,30,85*,112*,49*
Cc1csc(NC(=O)c2cc3c(s2)CCCCC3)n1,0,92*,-3,72*,-129,3,52,-1
O=C1CCCN1CCCNS(=O)(=O)c1ccc(F)c(F)c1,7,3,.,-2,.,.,.,.
Cc1conc1NC(c1cccs1)c1ccc2cccnc2c1O (stereo unspecified),7,66*,97*,70*,39,83*,23,5
COc1ccc(S(=O)(=O)N2CCCCCC2)cc1C(=O)N(C)CC(=O)Nc1cc(C)ccc1C,0,-24,.,-8,.,.,.,.
C/C(=N/NC(=O)c1ccc(C(C)(C)C)cc1)c1ccccn1,.,57,.,.,.,.,.,.
O=C1C(=O)N(c2nccs2)C(c2ccccc2)/C1=C(\O)c1ccc2c(c1)OCCO2 (stereo unspecified),-2,56,.,74*,.,.,54,8
COc1ccc(OC)c(CCNC(=O)CN2C(=O)CCSc3ccccc32)c1,-11,1,.,-12,.,.,.,.
CC1=Nc2cc(C(=O)NCCCOC(C)C)ccc2Sc2ccc(C)cc21,84*,77*,74*,74*,95*,71*,85*,59*
O=C1C(Nc2ccccc2)=C(N2CCCCC2)C(=O)c2ccccc21,-3,15,98*,64*,-10,102*,73*,-12
Cc1ccc(NC(=S)Nc2ccc(C(C)C)cc2)cc1S(=O)(=O)N1CCCCCC1,-5,-32,-1,-38,-3,5,.,.
COc1ccc(N(CC(=O)Nc2ccc(C)cc2C)S(=O)(=O)c2c(C)n[nH]c2C)cc1,-2,24,.,-10,.,.,.,.
CCC(=O)NC(c1ccc(OC)c(OC)c1)c1cc(Cl)c2cccnc2c1O (stereo unspecified),11,111*,81*,68*,62*,39*,87*,30*
CC(C)(C)SCCNC(=O)/C=C/c1ccc(F)cc1,-5,-68,-2,-76,-10,2,.,.
O=C(CSCC(=O)Nc1ccccc1)N/N=C/c1c(O)ccc2ccccc12,-2,76*,2,68*,66*,3,79*,0
COC(=O)c1cc(C(=O)N2CCN(c3ccccc3OC)CC2)cc([N+](=O)[O-])c1,69*,44,67*,74*,92*,71*,80*,63*
Cc1ccc(/C=C2/SC(=S)N(CCCC(=O)Nc3ccc(O)cc3)C2=O)cc1,5,86*,1,67*,63*,-2,107*,7
C[C@@H]1C[C@H](O)c2cc(Cl)ccc2N1,1,2,0,-31,-11,4,.,.
